Data from PubChem BioAssay (EPA / NIEHS).
Active and inactive are the calls of the source. Rule for the calls: active = hit-call score of the fitted dose curve at least 0.9, where 1 is the maximum; inactive = score below 0.9.

Test: ATG_GLI_CIS: Attagene CIS-FACTORIAL HepG2 Assay for human Zinc Finger Protein GLI1 (AID 2282945)
Details: HepG2, Attagene cis-factorial reporter mRNA, GLI element; actives raise or lower the signal
Experimental: ATG_CIS is a cell-based, multiplexed-readout assay that uses HepG2, a human liver cell line, with measurements taken at 24 hours after chemical dosing in a 24-well plate.ATG_GLI_CIS is one of 52 assay component(s) measured or calculated from the ATG_CIS assay. It is designed to make measurements of mRNA induction, a form of inducible reporter, as detected with fluorescence intensity signals by Reverse transcription polymerase chain reaction (RT-PCR) and Capillary electrophoresis technology.Data from the assay component ATG_GLI_CIS was analyzed into 1 assay endpoint. This assay endpoint, ATG_GLI_CIS, was analyzed with bidirectional fitting relative to DMSO as the negative control and baseline of activity. Using a type of inducible reporter, measures of mRNA for gain or loss-of-signal activity can be used to understand the reporter gene at the transcription factor-level as they relate to the gene GLI1. Furthermore, this assay endpoint can be referred to as a primary readout, because this assay has produced multiple assay endpoints where this one serves a reporter gene function. To generalize the intended target to other relatable targets, this assay endpoint is annotated to the dna binding intended target family, where the subfamily is zinc finger.
Human liver HepG2 cells are transiently transfected with multiple reporter transcription units (MRTUs) in 6-well plates using FuGene 6 reagent (Roche; 3 ml FuGene/1 mg DNA). The MRTU constructs are regulated by a cis-regulating element (promoter). […] A major difference between the CIS and TRANS system is that in CIS activities of endogenous TFs are measured, whereas the TRANS assay evaluates changes in activities of exogenous, chimeric NR-Gal4 proteins. […] At the end of 24 hour incubation, total RNA was isolated using TriZol reagent (Invitrogen). The isolated RNA is then reverse-transcribed using oligo(dT) primer and Mo-MLV reverse transcriptase (Invitrogen) with DNAse I (Ambion) treatment for 30 min. The one-tenth of the produced cDNA was amplified by PCR using Taq DNA polymerase (Invitrogen) and two reporter sequence-specific primers. The PCR products were fluorescently labeled by primer extension with 6-arboxyfluorescein (6-FAM) 5'-labeled reporter sequence-specific primer (2 min at 95 C, 20 s at 68 C and 10 min at 72 C) and these products were digested with 5U of HpaI (New England Biolabs) for 2h at 37 C. The fragments were purified using Qiaquick PCR columns (Qiagen), analyzed on an ABI 3130xL genetic analyzer (Applied Biosystems) with peak positions identified by using a set of X-rhodamine (ROX)-labeled MapMarker1000 molecular weight standards (BioVentures). The raw capillary electrophoresis data was processed using Attagraph software (Attagene).

| SMILES | outcome | AC50 |
| --- | --- | --- |
| C=CC(=O)OCC(O)COc1ccccc1 (stereo not given) | inactive | – |
| C[Si](O[Si](C)(C)C)O[Si](C)(C)C | inactive | – |
| COc1ccc(NC(=O)CC(C)=O)cc1 | inactive | – |
| CN1Cc2c(N)cccc2C(c2ccccc2)C1 (stereo not given) | inactive | – |
| CC(C)(Oc1ccc(CCNC(=O)c2ccc(Cl)cc2)cc1)C(=O)O | inactive | – |
| CCCCOCCOCCOCCOCCO | inactive | – |
| C#C[C@]1(O)CC[C@H]2[C@@H]3CCC4=Cc5oncc5C[C@]4(C)[C@H]3CC[C@@]21C | – | 60.9 µM (active) |
| Clc1cccc(Cl)n1 | inactive | – |
| CCC(O)CO (stereo not given) | inactive | – |
| O=C(O)COCCN1CCN(C(c2ccccc2)c2ccc(Cl)cc2)CC1 (stereo not given) | inactive | – |
| C[C@]12CC[C@H]3[C@@H](CCC4=CC(=O)CC[C@@]43C)[C@@H]1CC[C@@H]2C(=O)CO | inactive | – |
| COC(C(=O)O)c1ccccc1 (stereo not given) | inactive | – |
| CC(O)C(C)O (stereo not given) | inactive | – |
| C=CC[N+](C)(C)CC=C | inactive | – |
| CC(C)[C@H]1CC[C@@H](C)CC1=O | inactive | – |
| CC(=O)[O][Al][O]C(C)=O | inactive | – |
| COc1ccc(OC)c(OC)c1 | inactive | – |
| NCCNCCN | inactive | – |
| O=C[C@@H](O)[C@H](O)[C@H](O)CO | inactive | – |
| O=S(=O)(O)c1ccc(O)c2ncccc12 | inactive | – |

| SMILES | outcome | AC50 |
| --- | --- | --- |
| CNC(=O)Oc1ccc2c(c1)[C@]1(C)CCN(C)[C@@H]1N2C | inactive | – |
| C=CC(C)(O)CCC=C(C)CCC=C(C)C (stereo not given) | – | 178 µM (active) |
| COc1ccc(Nc2ccccc2)c(C)c1 | inactive | – |
| COc1cc2ncnc(Nc3cccc(Cl)c3)c2cc1OC | inactive | – |
| BrC1CCC(Br)C(Br)CCC(Br)C(Br)CCC1Br (stereo not given) | – | 69.1 µM (active) |
| O=Cc1ccc(F)cc1 | inactive | – |
| c1cc(C(c2ccc(OCC3CO3)cc2)c2ccc(OCC3CO3)cc2)ccc1OCC1CO1 (stereo not given) | inactive | – |
| O=C(O)CCSCCC(=O)O | inactive | – |
| COc1nc(C)nc(N)n1 | inactive | – |
| OC[C@H]1O[C@H](O[C@]2(CCl)O[C@H](CCl)[C@@H](O)[C@@H]2O)[C@H](O)[C@@H](O)[C@H]1Cl | inactive | – |
| COC(C)CCO (stereo not given) | inactive | – |
| O=C1CCCCCCCCCCOCCCCO1 | inactive | – |
| O=C(OCc1ccccc1)C(=O)OCc1ccccc1 | inactive | – |
| FC1(F)C(F)(F)C(F)(F)C2(F)C(F)(C1(F)F)C(F)(F)C(F)(F)C1(F)C(F)(F)C(F)(F)C(F)(F)C(F)(F)C12F (stereo not given) | inactive | – |
| COc1cc(C(C)(C)C)c(O)c(C(C)(C)C)c1 | inactive | – |
| O=C(O)Cc1cccc2ccccc12 | inactive | – |
| Nc1ccc(S(N)(=O)=O)cc1 | inactive | – |
| CC1COc2ccccc2N1C(=O)C(Cl)Cl (stereo not given) | inactive | – |
| CCC(=O)OCc1ccccc1 | inactive | – |
| CCOC(=S)SSC(=S)OCC | inactive | – |
